# Test results published in PubChem BioAssay (EPA / NIEHS).
# Results filed as inconclusive are left out. Activity calls are given as the source filed them. How the source made its calls, unless noted: active means hit-call score of the fitted dose curve at least 0.9, where 1 is the maximum; inactive means score below 0.9.
# Assay: CCTE_Shafer_MEA_dev_burst_rate: CCTE's Neural Network Formation Assay for Burst Rate, Shafer Lab (AID 2284042);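 on AC50: potency for loss of burst rate below DMSO control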
# Outline: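 Exposure ran continuously over 12 days of network development in rat cortical cultures, with compound refreshed during full media changes on DIV 5 and 9. Single-electrode bursts per recording time, well-mean over active electrodes, trapezoidal AUC across days 5–12, fitted downward relative to DMSO.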
SMILES,outcome,AC50
c1ccc2c(c1)ccc1cc3c(ccc4ccccc43)cc12,inactive,–
CC=CC(F)(F)C(F)(F)C(F)(F)F,inactive,–
CN(C)c1ccc(C(=N)c2ccc(N(C)C)cc2)cc1,–,1710 nM (active)
COC(F)(F)C(F)(C(F)(F)F)C(F)(F)F,inactive,–
CC1(C)S[C@@H]2[C@H](NC(=O)COc3ccccc3)C(=O)N2[C@H]1C(=O)O,inactive,–
FC(F)=C(F)OC(F)(F)C(F)(F)C(F)(F)F,inactive,–
N[C@H]1C(O)O[C@H](CO)[C@H](O)[C@@H]1O (stereo partly drawn),inactive,–
CCOC(F)(F)C(F)(F)C(F)(F)C(F)(F)F,inactive,–

# Assay: CCTE_Shafer_MEA_dev_bursting_electrodes_number: CCTE's Neural Network Formation Assay for Number of Bursting Electrodes, Shafer Lab (AID 2284043; active means hit-call score of the fitted dose curve at least 0.9, where 1 is the maximum;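 on AC50: potency is for loss of bursting electrodes relative to DMSO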)
# Outline: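 Primary rat cortical neurons were cultured on PEI-coated 48-well MEA plates (16 electrodes/well) and exposed from plating through day 12, with compound renewed at feeds on DIV 5 and 9. Electrodes bursting ≥1 per 2 min were counted on DIV 5, 7, 9, 12; trapezoidal AUC taken.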
SMILES,outcome,AC50
c1ccc2c(c1)ccc1cc3c(ccc4ccccc43)cc12,inactive,–
CC=CC(F)(F)C(F)(F)C(F)(F)F,inactive,–
CN(C)c1ccc(C(=N)c2ccc(N(C)C)cc2)cc1,–,2270 nM (active)
COC(F)(F)C(F)(C(F)(F)F)C(F)(F)F,inactive,–
CC1(C)S[C@@H]2[C@H](NC(=O)COc3ccccc3)C(=O)N2[C@H]1C(=O)O,inactive,–
N[C@H]1C(O)O[C@H](CO)[C@H](O)[C@@H]1O (stereo partly drawn),–,24800 nM (active)
CCOC(F)(F)C(F)(F)C(F)(F)C(F)(F)F,inactive,–

# Assay: CCTE_Shafer_MEA_dev_per_burst_interspike_interval: CCTE's Neural Network Formation Assay for Burst Interspike Interval, Shafer Lab (AID 2284044);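 further: mean spike spacing inside bursts as AUC over recordings on days 5 7 9 12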;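 on AC50: potency for a decrease of within-burst interspike interval below DMSO level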
# Outline: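 Rat cortical primary cultures, 16 electrodes/well; compound from plating, renewed with full media change DIV 5 and 9. Spikes via adaptive detector; per-burst ISI well-mean over active bursting electrodes; AUC of DIV 5/7/9/12 recordings; loss-direction fit vs DMSO.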
SMILES,outcome,AC50
c1ccc2c(c1)ccc1cc3c(ccc4ccccc43)cc12,inactive,–
CC=CC(F)(F)C(F)(F)C(F)(F)F,inactive,–
CN(C)c1ccc(C(=N)c2ccc(N(C)C)cc2)cc1,–,3430 nM (active)
COC(F)(F)C(F)(C(F)(F)F)C(F)(F)F,inactive,–
CC1(C)S[C@@H]2[C@H](NC(=O)COc3ccccc3)C(=O)N2[C@H]1C(=O)O,inactive,–
FC(F)=C(F)OC(F)(F)C(F)(F)C(F)(F)F,inactive,–
N[C@H]1C(O)O[C@H](CO)[C@H](O)[C@@H]1O (stereo partly drawn),–,2980 nM (active)
CCOC(F)(F)C(F)(F)C(F)(F)C(F)(F)F,inactive,–
